Results as given in the antibiotic and cytotoxicity screens of Wong et al. (2023).
About 1,500 (3.8%) of roughly 39,000 compounds were called active. The entries come from a sample that favours actives as a whole.

Test system: HSkMC (human skeletal muscle cells)
Assay: cytotoxicity call (relative viability < 0.9)
Details: 10 µM

Row | SMILES | cytotoxicity call
1 | Cc1nc([N+](=O)[O-])c(N2CCNCC2)[nH]1 | inactive
2 | N=C(N)N/N=C/c1ccc2c(c1)OCO2 | inactive
3 | O=c1[nH]c2ccccc2n1C1CCN(CCCC(c2ccc(F)cc2)c2ccc(F)cc2)CC1 | active
4 | CC(C)C12OC1C1OC13C1(C)CCC4=C(COC4=O)C1CC1OC13C2O (centres undefined) | inactive
5 | CC1(C)S[C@@H]2[C@H](N)C(=O)N2[C@H]1C(=O)O | inactive
6 | c1ccc2c(c1)sc1ccccc12 | active
7 | Cc1nnc(N2CCC[C@]3(CNCCO3)C2)o1 | inactive
8 | CC(=O)OC1CC(OC(C)=O)C2(C)C(CC(OC(C)=O)C3(C)C2CCC2(C)C(c4ccoc4)C(=O)C4OC423)C1(C)C (centres undefined) | inactive
9 | CC1(C)[C@@H](C=C(Br)Br)[C@@H]1C(=O)O[C@@H](C#N)c1cccc(Oc2ccccc2)c1 | inactive
10 | O.O.O.O=C([O-])C1[O][Sb]2[O]C(=O)C([O]2)C(C(=O)[O-])[O][Sb]2[O]C(=O)C1[O]2.[K+].[K+] (centres undefined) | inactive
11 | C[C@]12CC/C(=N\OCCN)C[C@@H]1C(=O)C[C@@H]1[C@@H]2CC[C@]2(C)C(=O)CC[C@@H]12 | active
12 | [N-]=[N+]=CC(=O)OCC(N)C(=O)O (centres undefined) | inactive
13 | Cc1cccc2[nH]c(CCN)nc12 | inactive
14 | [N-]=[N+]=NCC(=O)N1CCOCC1 | inactive
15 | C[C@@H]1CC[C@@]2(OC1)O[C@H]1[C@@H](O)[C@H]3[C@H]4CC[C@H]5C[C@H](O[C@@H]6O[C@H](CO)[C@H](O[C@@H]7O[C@H](CO)[C@@H](O)[C@H](O[C@@H]8OC[C@@H](O)[C@H](O)[C@H]8O)[C@H]7O[C@@H]7O[C@H](CO)[C@H](O)[C@H](O[C@@H]8O[C@H](CO)[C@@H](O)[C@H](O)[C@H]8O)[C@H]7O)[C@H](O)[C@H]6O)[C@H](O)C[C@]5(C)[C@@H]4CC[C@]3(C)[C@H]1[C@@H]2C | inactive
16 | CO[C@@H]1C=C[C@@H]2[C@H]1N2CCCO (some centres undefined) | inactive
17 | N[C@H]1C[C@H]1c1ccccc1 | inactive

Row | SMILES | cytotoxicity call
18 | CCCCCCCCCc1ccc(O)cc1 | active
19 | CN1CC[C@]2(CCCO2)C1 | inactive
20 | C[C@]12CCC(=O)C[C@@H]1CC[C@@H]1[C@@H]2CC[C@]2(C)C(=O)CC[C@@H]12 [5alpha-ANDROSTAN-3,17-DIONE ] | inactive
21 | CC1(C)C(=O)C=CC2(C)C1=C(O)C(=O)C1(C)C2CCC2(C)C(c3ccoc3)CC3OC321 (centres undefined) | active
22 | OCC(Br)(Br)Br | inactive
23 | CC1=C[C@H]2[C@]3(O)[C@H](C=C(CO)C[C@]2(O)C1=O)[C@H]1C(C)(C)[C@@]1(O)[C@H](O)[C@@H]3C | inactive
24 | OCCN[C@@H]1c2ccccc2[C@H]2CNC[C@H]21 | inactive
25 | C[C@H](CO)N1C[C@H](C)[C@@H](CN(C)C(=O)Oc2cccc3ccccc23)OCc2cn(nn2)CCCC1=O | inactive
26 | C=CCN1C[C@H]2CN(C(C)C)C[C@H]2C1=O | inactive
27 | COC(N)=O | inactive
28 | N[C@@H](c1ccccc1)[C@H](O)c1ccccc1 | inactive
29 | COc1ccc(OC(=O)N(C)C[C@H]2OCc3ccccc3-c3c(n(C)c4ccccc34)C(=O)N([C@H](C)CO)C[C@@H]2C)cc1 | inactive
30 | CC12CCC3C(CCC4CC(O)CCC43C)C1CCC2O (centres undefined) | inactive
31 | CC1(C)C(=O)C=CC2(C)C1CC(O)C1(C)C2CCC2(C)C(c3ccoc3)OC(=O)C3OC321 (centres undefined) | inactive
32 | C1COC2(CCOCC2)CN1 | inactive
33 | c1ccc(-c2ccncc2)cc1 | inactive
34 | O=[N+]([O-])c1ccc(N(CCO)CCO)c2c1no[n+]2[O-] | active
